Only some compounds are listed: those with a hit (about 9.4% of all), similar ones and a draw of the others.
SMN2 splice enh = qHTS Assay for Enhancers of SMN2 Splice Variant Expression | HEK293 SMN2-luciferase splicing reporter, luminescence, 30-36 h | Potency, µM (series often up to 46.1 µM), inactives show top-dose activity change, positive = activation, most hits filed as activators | 210,000 tested, 2.8% active | AID 1458, 2008; note: % of control where 0% means no effect; nearly all actives have a fitted effect of over 55% in size
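qHTS luciferase splicing reporter: luminescence rises when SMN2 exon 7 is included in transfected HEK293 cells. Compound exposure lasted 30-36 h at 37C, with 4.5 mM final sodium butyrate as control, followed by a ONE-Glo read.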
ELG1 DNA repair = qHTS screen for small molecules that inhibit ELG1-dependent DNA repair in human embryonic kidney (HEK293T) cells expressing luciferase-tagged ELG1; HEK293T ELG1-luciferase reporter, luminescence, 16 h; DNA damage induced by 5-fluorouridine; Potency, µM (doses to about 46.1 µM), inactives show top-dose activity change, negative = inhibition, actives largely listed as inhibitors; 330,000 tested, 2.3% active; AID 504467, 2011; note: % is set by controls: 0 for no effect and ±100 for the full control effect; nearly all actives have a fitted effect of over 55% in size
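Luminescence from the luciferase reporter, measured 30 min after ONE-Glo reagent at room temperature, was the read-out. Beforehand, 2,000 cells per well were exposed for 16 hr at 37 °C to 5-fluorouridine together with compound or vehicle.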
ELG1 genotoxic = qHTS screen for small molecules that induce genotoxicity in human embryonic kidney (HEK293T) cells expressing luciferase-tagged ELG1 | HEK293T ELG1-luciferase reporter, luminescence, 16 h | Potency, µM (titrated, usually from 46 µM), inactives show at the highest dose activity change, positive = activation, usual class: activators | 330,000 tested, 1.3% active; note: % of control where 0% means no effect; nearly all actives have a fitted effect of over 60% in size
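HEK293T cells expressing luciferase-tagged ELG1 were treated with compound or DMSO for 16 hr at 37°C. Luciferase activity was then read after 30 min with ONE-Glo at room temperature; rising signal flags genetic stress.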
FLuc counter = qHTS profiling assay for firefly luciferase inhibitor/activator using purifed enzyme and Km concentrations of substrates (counterscreen for miR-21 project). 360,000 tested, 6.9% active. purified FLuc, Km substrates, luminescence inhibition. Potency, µM (titrated, usually from 57.5 µM), for the others: at the top dose activity change, negative = inhibition, actives largely listed as inhibitors. AID 588342, 2011. Luciferin 4-monooxygenase (Photinus pyralis), P08659;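 note: plate controls were vehicle for no effect and reference inhibitor for full effect; nearly all actives have a fitted effect of over 55% in size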
Target sequence (P08659 whole entry, looked up): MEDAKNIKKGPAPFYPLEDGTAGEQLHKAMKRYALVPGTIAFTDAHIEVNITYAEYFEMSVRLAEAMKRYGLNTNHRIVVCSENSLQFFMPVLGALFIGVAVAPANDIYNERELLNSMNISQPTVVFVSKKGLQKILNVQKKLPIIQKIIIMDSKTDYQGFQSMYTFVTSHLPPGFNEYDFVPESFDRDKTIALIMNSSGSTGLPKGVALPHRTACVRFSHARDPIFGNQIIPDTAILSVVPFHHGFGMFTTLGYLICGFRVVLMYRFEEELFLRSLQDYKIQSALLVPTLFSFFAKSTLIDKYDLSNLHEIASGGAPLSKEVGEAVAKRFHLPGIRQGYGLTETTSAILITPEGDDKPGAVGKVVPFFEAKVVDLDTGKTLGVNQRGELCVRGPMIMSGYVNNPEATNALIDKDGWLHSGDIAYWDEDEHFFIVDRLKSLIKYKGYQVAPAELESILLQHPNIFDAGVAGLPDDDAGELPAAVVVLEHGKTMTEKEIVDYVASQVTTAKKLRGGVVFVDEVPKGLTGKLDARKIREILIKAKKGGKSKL
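Purified P. pyralis luciferase, 10 nM final, with Km-level 10 uM D-luciferin and 10 uM ATP in 50 mM Tris acetate pH 7.5, 10 mM Mg acetate, 0.01% Tween-20, 0.05% BSA; 6-point qHTS titration about 60 µM downward; luminescence read.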
NPC1 prom act = qHTS Assay for NPC1 Promoter Activators | Huh7 NPC1 promoter luciferase reporter, 24 h | Potency, µM (titrated, usually from 9.22 µM), for the others: top-dose activation, hits mostly activators | 320,000 tested, 2.4% active | AID 485313, 2010; note: % of control where 0% means no effect; nearly all actives have a fitted effect of over 60% in size
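Cells: Huh7 expressing luciferase under the NPC1 promoter, 1500/well. Seeded 2 h, compound added, incubated 24 h at 37 °C. Luciferase reagent, 10 min ambient, then luminescence.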
Rab9 prom act = qHTS Assay for Rab9 Promoter Activators; Huh7 Rab9 promoter-luciferase reporter, luminescence, 24 h; Potency, µM (series often up to 9.22 µM), for the others: at the highest dose activation, negative = inhibition, usual class: activators; 320,000 tested, 2.8% active; AID 485297, 2010; note: % of control where 0% means no effect; nearly all actives have a fitted effect of over 60% in size
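Measured in stably transfected Huh7 cells bearing a Rab9 promoter–luciferase construct: 24 h compound treatment at 37 °C, followed by luminescence detection.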
Numbers without * were called inactive; [ ] = dose if it differs, or a comment. Calls come from the whole dose curve; as a rule, active = well fitted curve in the direction sought with a large enough effect; inconclusive = small, poorly fitted or top-dose-only effect, or another doubt; inactive = no such curve, though single readings can be large; an effect the other way counts as inactive or inconclusive. Potency is the fitted concentration of half-maximal effect.

Results for COCC(=O)N1CCc2nc(-c3ccc(OC)cc3C)c3c(c2C1)CO[C@@H](c1ccccc1)C3 ?
SMN2 splice enh: -2%[9.22 µM]

Results for COc1ccc2c(c1OC)C(=O)N(c1cccc(/C=C/C(=O)O)c1)C2 ?
ELG1 DNA repair: inconclusive; ELG1 genotoxic: inconclusive; FLuc counter: 3µM*; NPC1 prom act: 29%; Rab9 prom act: 24%

How did O=S(=O)(c1ccc(Cl)s1)N1CCCc2cccc(O)c21 do in these assays?
SMN2 splice enh: 9%; ELG1 DNA repair: inconclusive; ELG1 genotoxic: 17%; FLuc counter: 11µM*; NPC1 prom act: inconclusive; Rab9 prom act: 4µM*

How did CCOC(=O)c1ccc(NC(=O)C2CCCN(c3ccc(Sc4ccc(C)cc4)nn3)C2)cc1 (centres undefined) do in these assays?
SMN2 splice enh: 15%; FLuc counter: -19%

Results for COC(=O)c1c(N2C(=O)[C@H]3[C@@H](C2=O)[C@]2(C(=O)Nc4ccc(C)cc42)N2CCC[C@@H]32)sc(C)c1C ?
SMN2 splice enh: -7%; ELG1 DNA repair: 8.2µM*; ELG1 genotoxic: 10%; FLuc counter: -3%; NPC1 prom act: 1%; Rab9 prom act: -2%

How did O=C1C/C(=C\c2c(F)cccc2Cl)N2CCC1CC2 do in these assays?
SMN2 splice enh: -1%; ELG1 DNA repair: 10%; ELG1 genotoxic: 4%; FLuc counter: 5%; NPC1 prom act: -2%; Rab9 prom act: 1%

Results for Cc1ccn2c(Nc3c(C)cccc3C)c(-c3ccc(Cl)s3)nc2c1 ?
SMN2 splice enh: 3%; FLuc counter: -3%

How did O=C(CN1C(=O)/C(=C/c2ccccc2)SC1=S)NC1CCS(=O)(=O)C1 (centres undefined) do in these assays?
ELG1 DNA repair: 19%; ELG1 genotoxic: -1%; FLuc counter: -18%; NPC1 prom act: -8%; Rab9 prom act: 0%

How did O=C(Nc1nccs1)c1cc(Cl)ccc1[N+](=O)[O-] do in these assays?
SMN2 splice enh: -16%; ELG1 DNA repair: -5%; ELG1 genotoxic: -5%; FLuc counter: 2%; NPC1 prom act: 0%; Rab9 prom act: 2%

Results for Cc1ccccc1CN1C(=O)c2ccccc2Sc2ccc(C(=O)NC3CCCCC3)cc21 ?
FLuc counter: -8%

Results for Cc1cc(C)n(-c2ccc(C(=O)NC3=NCCS3)cc2)n1 ?
SMN2 splice enh: inconclusive; ELG1 DNA repair: inconclusive; ELG1 genotoxic: inconclusive; FLuc counter: 15µM*; NPC1 prom act: inconclusive; Rab9 prom act: 3.2µM*

What do the screens show for `Cc1ccc(-c2nn[nH]n2)cc1Cl`?
ELG1 DNA repair: 0%; ELG1 genotoxic: 2%; FLuc counter: 17µM*; NPC1 prom act: 1%; Rab9 prom act: -5%

Results for CN(c1cccc(NC(=O)c2ccc(N(C)S(=O)(=O)c3ccccc3)cc2)c1)S(C)(=O)=O ?
SMN2 splice enh: -87%; ELG1 DNA repair: 16µM*; ELG1 genotoxic: -25%; FLuc counter: -13%; NPC1 prom act: -15%; Rab9 prom act: -16%

What do the screens show for `Cc1cc2ncn(CC(=O)O)c2cc1C`?
SMN2 splice enh: -3%[9.22 µM]

How did O=C(c1cnn(-c2ccccc2)c1)c1ccccc1O do in these assays?
SMN2 splice enh: inconclusive; ELG1 DNA repair: inconclusive; ELG1 genotoxic: inconclusive; FLuc counter: 2.4µM*; NPC1 prom act: inconclusive; Rab9 prom act: 3.2µM*

Bioassay records as filed in PubChem BioAssay.
